According to PubChem BioAssay (NCI):
Values joined by “and” are separate entries in the source; they are usually repeats but may differ in a detail not shown here. Equal entries are not always repeated. The panel holds about 83,000 compounds, 20% with a hit somewhere; the sample as a whole holds those more often.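 Cell lines were cultured in 96-well plates, exposed to a single compound concentration, and assessed for percent growth 48 hours later.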 Active and inactive are the calls of the source. How the source made its calls: active means growth percent below 10; inactive means the rest.

Tested on: MDA-MB-468 breast
Test: NCI-60 one-dose screen, 48 h (100 = growth as untreated, 0 = no growth, -100 = all killed)
Details: 10 µM unless noted

How did the growth turn out when Nc1ccc(Cl)cc1 was run?
The growth was 97% (inactive).

For C/C(=C\c1cc(C(F)(F)F)nn1CCNC(=O)OC(C)(C)C)[C@@H]1C[C@@H]2O[C@]2(C)CCC[C@H](C)[C@H](O)[C@@H](C)C(=O)C(C)(C)[C@@H](O)CC(=O)O1, which growth is on record?
The growth was 58.6% (inactive).

With O=C1NC(=O)C(=Cc2cn(C(=O)c3ccccc3)c3ccccc23)C(=O)N1 as the compound, how does the growth read?
Its growth is 101% (inactive).

How did the growth turn out when O=C(O)c1nn(Cc2ccc(Cl)cc2)c2ccccc12 was run?
The growth was 105% (inactive).

For c1cnc2c(c1)ccc1ncccc12, which growth is on record?
Its growth is 109% (inactive).

Nc1c(Br)cc2c3c(cccc13)-c1ccccc1-2 was tested. Which growth did it give?
Its growth is 3.54% (active).

For CCOC(=O)[C@@H](C)C[C@H](Cc1ccccc1)NC(=O)c1csc([C@@H](C[C@H](C(C)C)N(C)C(=O)[C@@H](NC(=O)[C@H]2CCCCN2C)C(C)(C)CC)OC(C)=O)n1, which growth is on record?
The growth was 19.5% (inactive).

Which growth does the source give for CC1=C2C(=C[C@@](C)(COC(=O)c3ccc(S(=O)(=O)F)cc3)[C@@H]2OC(=O)c2ccc(S(=O)(=O)F)cc2)C(=O)[C@](C)(O)C12CC2 here?
Its growth is -76.8% (active).

Which growth does the source give for O=C1NC(=O)C(=Cc2ccc(OCCCCC3CCCCC3)c(Cl)c2)C(=O)N1 here?
Its growth is 101% (inactive).

With Cc1ccc(Nc2nc3c(s2)C2=CC[C@@H]4[C@H](CC[C@]5(C)C(=O)CC[C@@H]45)[C@@]2(C)CC3)cc1 as the compound, how does the growth read?
Its growth is 32.3% (inactive).

With [O-][n+]1ccccc1S as the compound, how does the growth read?
Its growth is 85.2% (inactive).

For N#[N+]c1nc2nc(N)[nH]c(=O)c2[nH]1, which growth is on record?
The growth was 100% (inactive).

[N-]=[N+]=NC(C(=O)O)c1ccccc1 (centres undefined) was tested. Which growth did it give?
Its growth is 126% (inactive).

For CO/N=C1\CC[C@]2(C)[C@H]3CC[C@]4(C)C(=O)CC[C@H]4[C@@H]3C[C@@H]3SC(N)=N[C@@]32C1, which growth is on record?
Its growth is 88.8% (inactive).

With CO[C@@H]([CH2][Hg][O]C(=O)c1ccccc1)[C@@H]([CH2][Hg][O]C(=O)c1ccccc1)OC as the compound, how does the growth read?
Its growth is 94% (inactive).

With CCCCOC(=O)c1ccccc1C(=O)O.CCCCOC(=O)c1ccccc1C(=O)O.[Cu+2] as the compound, how does the growth read?
Its growth is 103% (inactive).

[Cl][Hg][c]1ccc(Cl)s1 was tested. Which growth did it give?
Its growth is -61% (active).

How did the growth turn out when N#C[Se]CCCNS(=O)(=O)C1CC2C=CC1C2 (centres undefined) was run?
The growth was -30% (active).

With Brc1ccc2c(c1)c(-c1nc(-c3c[nH]c4ncccc34)cs1)cn2CCN1CCCCC1 as the compound, how does the growth read?
The growth was 79.2% (inactive).

Which growth does the source give for C=COC(=O)CCN1CC1 here?
The growth was 108% (inactive).

C[C@@H]1O[C@@H](O[C@H]2C[C@@H](O)[C@]3(CO)C4C(CC[C@]3(O)C2)[C@@]2(O)CC[C@H](C3=CC(=O)OC3)[C@@]2(C)C[C@H]4O)[C@H](O)[C@H](O)[C@H]1O (some centres undefined) was tested. Which growth did it give?
Its growth is -68.2% (active).

Which growth does the source give for Cc1ccc(C(=O)NCCCOc2ccc(N3C(N)=NC(N)=NC3(C)C)cc2Cl)cc1S(=O)(=O)F here?
Its growth is 123% (inactive).

Which growth does the source give for N#C[S-].[Au+].c1ccc(CN2[CH-]N(Cc3ccccc3)C(c3ccccc3)=C2c2ccccc2)cc1 here?
The growth was -3.8% (active).

With CCCCCCCCCCCCCCCCCC1OC[C@H](COC(=O)O[C@@H](C(=O)O[C@H]2C[C@@]3(O)[C@@H](OC(=O)c4ccccc4)[C@@H]4[C@]5(OC(C)=O)CO[C@@H]5C[C@H](O)[C@@]4(C)C(=O)[C@H](OC(C)=O)C(=C2C)C3(C)C)[C@@H](NC(=O)c2ccccc2)c2ccccc2)O1 (some centres undefined) as the compound, how does the growth read?
Its growth is 0.893% (active).

Which growth does the source give for COc1cc(C2=NN(c3ccccc3)C(c3sc(N(CCCl)CCCl)nc3Cl)C2)cc(OC)c1OC (centres undefined) here?
Its growth is 87.9% (inactive).

O=[N+]([O-])c1ccc(OCc2ccc(S(=O)(=O)F)c(Cl)c2)c(Cl)c1 was tested. Which growth did it give?
Its growth is 121% (inactive).

For CCCC(C)SP(=S)(SC(C)CCC)SC(C)CCC (centres undefined), which growth is on record?
The growth was -25.4% (active).

With O=c1[nH]c(=O)n(Cl)c(=O)n1Cl as the compound, how does the growth read?
Its growth is 106% (inactive) and 117% (inactive).

C[C@H](O)CCC(=O)c1ccoc1 was tested. Which growth did it give?
Its growth is 98.7% (inactive).

With n1nc(-c2nonc2-c2nn[nH]n2)n[nH]1 as the compound, how does the growth read?
Its growth is 101% (inactive).

With O=[N+]([O-])c1cc([N+](=O)[O-])c(Cl)c(Cl)c1Cl as the compound, how does the growth read?
Its growth is -57.3% (active).

How did the growth turn out when COC(=O)[C@@H](C[C@H](Cc1ccccc1)NC(=O)c1csc([C@@H](C[C@H](C(C)C)N(C)C(=O)[C@@H](NC(=O)[C@H]2CCCCN2C)C(C)C)OC(C)=O)n1)NC(=O)OCc1ccccc1 was run?
Its growth is 16.5% [9.5 µM] (inactive).

Which growth does the source give for CC(CC1CCCCC1)NCc1ccccc1 (centres undefined) here?
The growth was 102% (inactive).

NC(=O)c1cc([N+](=O)[O-])c(Cl)c([N+](=O)[O-])c1 was tested. Which growth did it give?
The growth was 19.8% (inactive).

Which growth does the source give for CC[C@H](CC[C@@H](C)[C@H]1CC[C@H]2[C@@H]3CC[C@H]4C[C@]5(CC[C@]4(C)[C@H]3CC[C@]12C)OO[C@](C)(C(F)(F)F)O5)C(C)C here?
Its growth is 95.2% (inactive).

Which growth does the source give for O=[N+]([O-])/C=C/c1ccc([N+](=O)[O-])cc1 here?
Its growth is 77.7% (inactive).

For CN(C)c1ccc(N)cc1, which growth is on record?
The growth was 98% (inactive) and 5.01% (active).

Cc1cccc(N=C2c3cc([N+](=O)[O-])ccc3-c3c2cc([N+](=O)[O-])cc3[N+](=O)[O-])c1 was tested. Which growth did it give?
The growth was -24.4% (active).

Which growth does the source give for COc1cc(C2CC(=O)Nc3nc(N)[se]c32)cc(OC)c1OC (centres undefined) here?
Its growth is 99.3% (inactive).
